From PubChem BioAssay (NCATS)
“And” between values parts separate entries of the source, which are not always exact repeats. Equal values may be shown once. Records with an inconclusive call do not appear. The source made the active and inactive calls. Calls follow the shape of the dose curve; as a rule, active = well fitted curve in the direction sought with a large enough effect; inconclusive = small, poorly fitted or top-dose-only effect, or another doubt; inactive = no such curve, though single readings can be large; an effect the other way counts as inactive or inconclusive.

Tests used:
[1] = qHTS assay for measurement of the activity of small molecule inhibitors on Zika virus induced Caspase-3 activity in human astrocytoma cells (AID 1224859)
Procedure, shortened: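 Luminescent caspase-3/7 read-out (30 min reagent, room temperature) in human SNB-19 cells infected 6 h with ZIKV (2 FFU/cell) after 1 h compound pre-incubation; Data were normalised to uninfected and infected wells.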

[2] = qHTS Screen of the MIPE 4.0 Collection Against Ewings Sarcoma (RDES) (AID 1259252); also: nearly all actives have a fitted effect of over 35% in size; also: potency is read from the fitted curve at half-maximal effect
Procedure, shortened: (§1)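 Here, cells in 5% FBS RPMI were exposed for two days (48 h) to compound dilutions added four hours after plating. ATP-based CellTiter-Glo luminescence measured viability, normalized to vehicle and no-cell blanks.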

[3] = qHTS Screen of the MIPE 4.0 Collection Against Ewings Sarcoma (TC71) (AID 1259253); also: nearly all actives have a fitted effect of over 40% in size; also: potency is read from the fitted curve at half-maximal effect
Procedure, shortened: as §1

[4] = qHTS Screen of the MIPE 4.0 Collection Against Ewings Sarcoma (EW8) (AID 1259255); also: potency is read from the fitted curve at half-maximal effect; nearly all actives have a fitted effect of over 35% in size
Procedure, shortened: as §1

[5] = P-glycoprotein substrates identified in KB-8-5-11 adenocarcinoma cell line, qHTS therapeutic library screen (AID 1346987); also: nearly all actives have a fitted effect of over 65% in size; also: potency is read from the fitted curve at half-maximal effect
Procedure, shortened: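 KB-8-5-11: colchicine-selected sub-line of KB-3-1 over-expressing P-gp; assay medium lacked colchicine. 72 h drug exposure at 37 degree C, CellTiter-Glo.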

[6] = NS1 protein of Zika virus - qHTS assay to identify small molecule inhibitors in human HEK 293 cells (AID 1347053); also: nearly all actives have a fitted effect of over 55% in size; also: potency is read from the fitted curve at half-maximal effect
Procedure, shortened: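 Following 20 h seeding, HEK 293 cells took compound, then 1 h later ZIKV MR766 (MOI = 0.5). Incubation ran 24 h at 37 C before TR-FRET detection of NS1; a drop in signal indicates inhibition.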

[7] = Identifying Small Molecule Inhibitors of Pancreatic Cancer Stem Cells (SN12C, Adherent) (AID 1259358);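 also: cell survival measured after 48 h of compound exposure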; also: potency is read from the fitted curve at half-maximal effect
Procedure, shortened: (§2)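 Luminescent ATP readout (CellTiter-Glo) quantifies surviving cells after a 48 h drug incubation. Normalization uses DMSO wells as no inhibition and media-only wells as full inhibition; bortezomib served as positive control.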

[8] = Identifying Small Molecule Inhibitors of Pancreatic Cancer Stem Cells (A278, Adherent) (AID 1259361); also: nearly all actives have a fitted effect of over 35% in size
Procedure, shortened: as §2

[9] = qHTS Screen of the MIPE 4.0 Collection Against Ewings Sarcoma (TC32) (AID 1259256); also: nearly all actives have a fitted effect of over 45% in size; also: potency is read from the fitted curve at half-maximal effect
Procedure, shortened: as §1

[10] = Identifying Small Molecule Inhibitors of Pancreatic Cancer Stem Cells (SN12C, Spheroid) (AID 1259360); details: Potency: SN12C spheroid viability; also: potency is read from the fitted curve at half-maximal effect
Procedure, shortened: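 Pre-formed 14-day tumor spheroids or adherent cells dosed and incubated 48 h, 37C, 5% CO2. Viability assessed by CellTiter-Glo.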

[11] = Identifying Small Molecule Inhibitors of Pancreatic Cancer Stem Cells (Panc1, Adherent) (AID 1259362); details: Potency: viability; also: potency is read from the fitted curve at half-maximal effect
Procedure, shortened: as §2

[12] = P-glycoprotein substrates identified in KB-3-1 adenocarcinoma cell line, qHTS therapeutic library screen (AID 1346986); also: nearly all actives have a fitted effect of over 60% in size;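 also: potency is read from the fitted curve at half-maximal effect; potency is for cytotoxicity meaning loss of cell viability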
Procedure, shortened: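 KB-3-1 parental cells and P-gp-overexpressing KB-8-5-11 (colchicine omitted during assay) plated at 500 cells/well, dosed in dose-response, incubated 72 h at 37 degree C. CellTiter-Glo luminescence read; KB-8-5-11 also tested with tariquidar.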

[13] = Identifying Small Molecule Inhibitors of Pancreatic Cancer Stem Cells (Panc1, Spheroid) (AID 1259359);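 also: potency is read from the fitted curve at half-maximal effect; compound exposure lasted 48 h before reading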
Procedure, shortened: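 Cytotoxicity read by CellTiter-Glo luminescence after 48 h compound exposure at 37C; percent activity scaled between DMSO-treated cells and cell-free wells. Spheroid formats used cells pre-formed 14 days in stem cell media on hydrogel.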

Cc1cc(Nc2nc(N[C@@H](C)c3ccc(F)cc3)c(C#N)cc2F)n[nH]1
Potency [1]: inactive | Potency [2]: 1660 nM (active) | Potency [3]: 13200 nM (active) | Potency [4]: 1050 nM (active) | Potency [5]: 935 nM (active) and 580 nM (active) | Potency [6]: inactive

Cc1ccc(C(N)=O)cc1Nc1nccc(-c2cn(C(C)C)c3cnccc23)n1
Potency [1]: inactive | Potency [2]: 14800 nM (active) | Potency [3]: 8330 nM (active) | Potency [4]: 18700 nM (active) | Potency [7]: inactive | IC50 (viability decrease) [8]: 8330 nM (active) | Potency [5]: 20600 nM (active)

Nc1ccccc1NC(=O)c1ccc(CNc2nccc(-c3cccnc3)n2)cc1
Potency [1]: inactive | Potency [2]: 1320 nM (active) | Potency [3]: 1050 nM (active) | Potency [4]: 1050 nM (active) | IC50 (viability decrease) [8]: 1180 nM (active) | Potency [5]: 2.96 µM (active) and 2.31 µM (active)

Cc1cc(C(=O)N2CCN(c3cccc(Cl)c3)CC2)n(-c2ccccc2)n1
Potency [1]: inactive | Potency [2]: 743 nM (active) | Potency [3]: 6620 nM (active) | Potency [4]: 1180 nM (active) | Potency [5]: 372 nM (active) and 1.3 µM (active)

O=C(C=Cc1cccnc1)NCCCCC1CCN(C(=O)c2ccccc2)CC1
Potency [1]: inactive | Potency [2]: 4.2 nM (active) | Potency [3]: 4.2 nM (active) | Potency [9]: 4.2 nM (active) | Potency [7]: inactive | Potency [10]: 2.1 nM (active) | Potency [5]: 16.6 nM (active) | Potency [6]: inactive

NC(=O)Nc1cc(-c2cccc(F)c2)sc1C(=O)N[C@H]1CCCNC1
Potency [1]: inactive | Potency [2]: 935 nM (active) | Potency [3]: 93.5 nM (active) | Potency [7]: 8330 nM (active) | Potency [11]: 1480 nM (active) | Potency [5]: 14.8 µM (active) and 7.31 µM (active) | Potency [6]: 264 nM (active)

COC(=O)Nc1ccc(-c2nc(N3CCOCC3)c3cnn(C4CCN(Cc5cccnc5)CC4)c3n2)cc1
Potency [1]: inactive | Potency [2]: 166 nM (active) | Potency [3]: 59 nM (active) | Potency [9]: 46.9 nM (active) | Potency [12]: 1030 nM (active) | Potency [5]: 148 nM (active) and 920 nM (active) | Potency [6]: 16600 nM (active)

NCC(=O)Nc1ccc(-n2nc(C(F)(F)F)cc2-c2ccc3c(ccc4ccccc43)c2)cc1
Potency [1]: inactive | Potency [2]: 20900 nM (active) | Potency [3]: 4180 nM (active) | Potency [9]: 20900 nM (active) | Potency [5]: 14.8 µM (active) and 10.3 µM (active) | Potency [6]: 52.6 nM (active)

COc1c(OCCCN2CCOCC2)ccc2c3n(c(=NC(=O)c4cnc(N)nc4)nc12)CCN3
Potency [1]: inactive | Potency [2]: 57.5 nM (active) | Potency [3]: 1820 nM (active) | Potency [9]: 457 nM (active) | Potency [5]: 150 nM (active)

CC(C)C[C@H](NC(=O)CNC(=O)c1cc(Cl)ccc1Cl)B(O)O
Potency [1]: inactive | Potency [2]: 264 nM (active) | Potency [3]: 332 nM (active) | Potency [7]: 132 nM (active) | Potency [13]: 93.5 nM (active) | Potency [10]: 83.3 nM (active) | Potency [5]: 1320 nM (active) | Potency [6]: 418 nM (active)

Cc1cc(Nc2cc(N3CCN(C)CC3)nc(Sc3ccc(NC(=O)C4CC4)cc3)n2)n[nH]1
Potency [1]: inactive | Potency [2]: 3720 nM (active) | Potency [3]: 6620 nM (active) | Potency [7]: 20900 nM (active) | Potency [10]: inactive | Potency [12]: 231 nM (active) | Potency [6]: 9350 nM (active)

CC(C)c1noc(N2CCC(COc3ccc(-c4ccc(S(C)(=O)=O)cc4)nc3)CC2)n1
Potency [1]: inactive | Potency [2]: inactive | Potency [3]: inactive | Potency [9]: inactive | Potency [5]: inactive | Potency [6]: inactive

O=C(O)CCCc1c[nH]c2ccccc12
Potency [1]: inactive | Potency [2]: inactive | Potency [3]: inactive | Potency [9]: inactive | Potency [12]: inactive | Potency [5]: inactive | Potency [6]: inactive

CC[C@@H]1C(=O)N(C)c2cnc(Nc3ccc(C(=O)NC4CCN(C)CC4)cc3OC)nc2N1C1CCCC1
Potency [1]: inactive | Potency [2]: 66.2 nM (active) | Potency [3]: 74.3 nM (active) | Potency [13]: 8.3 nM (active) | IC50 (viability decrease) [8]: 13.2 nM (active) | Potency [5]: 418 nM (active)

C[C@]12CC[C@H](O)CC1=CCC1C2CC[C@]2(C)C(n3cnc4ccccc43)=CCC12 (stereo not given in full)
Potency [1]: inactive | Potency [2]: inactive | Potency [3]: inactive | Potency [9]: inactive | Potency [5]: inactive | Potency [6]: inactive

O=C(Nc1cn[nH]c1-c1nc2ccc(CN3CCOCC3)cc2[nH]1)NC1CC1
Potency [2]: 3720 nM (active) | Potency [3]: 7430 nM (active) | Potency [4]: 33.2 nM (active) | Potency [12]: 1160 nM (active) | Potency [5]: inactive | Potency [6]: 9350 nM (active)

COc1ccc(F)c(F)c1C(=O)c1cnc(NC2CCN(S(C)(=O)=O)CC2)nc1N
Potency [1]: inactive | Potency [2]: 2640 nM (active) | Potency [3]: 1180 nM (active) | Potency [9]: 2350 nM (active) | Potency [5]: 3.72 µM (active) and 4.11 µM (active)

COc1ccc(-c2cc3c(C)nc(N)nc3n(C3CCC(OCCO)CC3)c2=O)cn1 (stereo not given)
Potency [1]: inactive | Potency [2]: 118 nM (active) | Potency [3]: 74.3 nM (active) | Potency [9]: 26.4 nM (active) | Potency [12]: 184 nM (active) | Potency [5]: 41.8 nM (active) and 366 nM (active) | Potency [6]: 1480 nM (active)
